From PubChem BioAssay (NCI) come the findings set out here.

Some test systems named below: NCI-H23 lung; NCI-H226 lung; NCI-H322M lung; HOP-62 NSCLC; NCI-H460 lung; HOP-92 NSCLC; NCI-H522 lung; A549/ATCC NSCLC; 786-0 renal; COLO 205 colon; DU-145 prostate; K-562 leukemia; MALME-3M melanoma; MDA-MB-231 breast; RXF 393 renal; SF-268 CNS; SF-295 CNS; SF-539 CNS; UACC-257 melanoma; M14 melanoma.
Common to all, as to assay: NCI-60 one-dose screen, 48 h (100 = growth as untreated, 0 = no growth, -100 = all killed)
Conditions in all cases: 10 µM unless noted

About 83,000 compounds went through this panel and 20% of them were active in at least one assay; those are over-represented in the sample as a whole.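 For each line, cells grew in 96-well plates with the test compound present at a single concentration for 48 hours.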 A number with no mark means an inactive call. Activity calls are given as the source filed them. Rule for the calls: active = growth percent below 10; inactive = the rest.

For the compound `NCCNC(=O)c1cccc(COc2ccccc2NC(=O)c2cc(Br)c(Br)[nH]2)c1`, the growth with NCI-H23 lung was 84.1%; in the test with NCI-H226 lung, 95.4%; in the test with NCI-H322M lung it was 99.7%; with HOP-62 NSCLC, 105%; in the test with NCI-H460 lung, 99.4%; in the test on HOP-92 NSCLC, 107%. In addition, the growth in the test on NCI-H522 lung is 93.2%; in the test with A549/ATCC NSCLC it was 96.7%; in the test on 786-0 renal, 78.9%; in the test on COLO 205 colon it was 110%; in the test with DU-145 prostate, 96.3%; in the test with K-562 leukemia it was -16.3% (active). For the same compound, the growth was 98.9% in the test with MALME-3M melanoma; 91.4% in the test on MDA-MB-231 breast; 93.4% in the test with RXF 393 renal; 61.9% in the test with SF-268 CNS; 88.3% in the test with SF-295 CNS; 96.2% with SF-539 CNS. Besides, the results for the growth with UACC-257 melanoma and in the test with M14 melanoma were 116% and 102%, respectively.
As for `CCN(CC)S(=O)(=O)c1ccc(-c2nc(C(Cl)Cl)nc3cc(C)nn23)cc1`, the growth in the test on NCI-H23 lung is 14.6%; with NCI-H226 lung it was 69.7%; in the test on NCI-H322M lung, 57.1%; in the test on HOP-62 NSCLC, 5.6% (active); with NCI-H460 lung it was 8.65% (active); with HOP-92 NSCLC it was -5.03% (active). Moreover, the growth was 56% in the test on NCI-H522 lung; 0.55% (active) in the test with A549/ATCC NSCLC; 92.5% in the test on 786-0 renal; -18.7% (active) in the test with COLO 205 colon; 15.9% with DU-145 prostate; 8.36% (active) in the test with K-562 leukemia. Moreover, the growth in the test with MALME-3M melanoma was -7.09% (active); with MDA-MB-231 breast it was -0.482% (active); with RXF 393 renal, 13.3%; in the test on SF-268 CNS, 56.1%; in the test with SF-295 CNS, 48%; in the test on SF-539 CNS, 50.7%. In addition, the growth with UACC-257 melanoma was 59.3%; in the test on M14 melanoma it was 4.27% (active).
On to `NS(=O)(=O)c1cccc(Nc2nc(SCC(=O)c3ccc(Cl)cc3)nc3c2CCC3)c1`, for which the growth with NCI-H23 lung was 75.1%; in the test with NCI-H226 lung it was 87.7%; in the test with NCI-H322M lung it was 97.1%; with HOP-62 NSCLC, 76.3%; in the test on NCI-H460 lung, 97.6%; with HOP-92 NSCLC, 63.3%. The growth in the test with NCI-H522 lung was 95.6%; with A549/ATCC NSCLC it was 91.7%; in the test with 786-0 renal, 82.5%; in the test on COLO 205 colon, 109%; in the test with DU-145 prostate, 97.6%; in the test with K-562 leukemia it was 90.2%. Also, the growth in the test with MALME-3M melanoma is 96.4%; with MDA-MB-231 breast, 92.5%; in the test with RXF 393 renal, 82.2%; in the test with SF-268 CNS it was 82.8%; in the test with SF-295 CNS, 93.1%; in the test on SF-539 CNS, 88.3%. For the same compound, the results for the growth in the test on UACC-257 melanoma and in the test on M14 melanoma were 104% and 101%, respectively.
For `O=C1[C@@H]2Cc3c([nH]c4ccccc34)[C@H](c3ccc(Cl)cc3)N2C(=O)CN1C1CCN(Cc2ccccc2)CC1`, the growth in the test with NCI-H23 lung is 74.1%; with NCI-H226 lung, 70.5%; in the test with NCI-H322M lung it was 59.2%; with HOP-62 NSCLC, 75.7%; in the test on NCI-H460 lung, 34.4%; in the test with HOP-92 NSCLC, 41.4%. In addition, the growth is 84.6% in the test on NCI-H522 lung; 38.8% in the test on A549/ATCC NSCLC; 68.1% in the test with 786-0 renal; 53.4% in the test with COLO 205 colon; 56.1% in the test with DU-145 prostate; 9.57% (active) in the test on K-562 leukemia. Besides, the growth in the test with MALME-3M melanoma is 74.5%; with MDA-MB-231 breast, 68.6%; in the test with RXF 393 renal, 57.6%; in the test on SF-268 CNS, 50.5%; with SF-295 CNS, 70.6%; in the test on SF-539 CNS, 77.6%. In addition, the growth is 61.4% in the test on UACC-257 melanoma and 27.9% with M14 melanoma.
For the compound `COc1cc(NC(=O)Nc2cccc(-c3cc(=O)c4c(OC)c(OC)c(OC)cc4o3)c2)cc(OC)c1OC`, the growth is 34.6% with NCI-H23 lung; 49.7% with NCI-H226 lung; 64.4% with NCI-H322M lung; 49.7% in the test with HOP-62 NSCLC; 31.5% in the test on NCI-H460 lung; -8.97% (active) with HOP-92 NSCLC. Moreover, the growth in the test on NCI-H522 lung was 39.6%; in the test on A549/ATCC NSCLC, 57.2%; in the test with 786-0 renal, 35.3%; in the test on COLO 205 colon, 58.1%; in the test on DU-145 prostate it was 39.2%; in the test with K-562 leukemia, 40%. Moreover, the growth with MALME-3M melanoma is 52.6%; in the test with MDA-MB-231 breast, 47.3%; in the test with RXF 393 renal, 15.2%; in the test on SF-268 CNS, 49.4%; with SF-295 CNS, 47.1%; with SF-539 CNS, 47.9%. For the same compound, the figures for the growth with UACC-257 melanoma and with M14 melanoma were 74.1% and 55.3%, respectively.
For `C#CCOc1ccc(/C=N/Nc2nc(-c3ccc(OC)cc3)cs2)cc1`, the growth was 68.9% in the test on NCI-H23 lung; 63.7% with NCI-H226 lung; 95% in the test on NCI-H322M lung; 97.6% in the test on HOP-62 NSCLC; 77.3% with NCI-H460 lung; 68.6% with HOP-92 NSCLC. Besides, the growth in the test with NCI-H522 lung is 70.1%; in the test with A549/ATCC NSCLC it was 77%; in the test on 786-0 renal, 89.2%; in the test on COLO 205 colon, 96.1%; with DU-145 prostate, 78.7%; with K-562 leukemia it was 47.7%. For the same compound, the growth in the test with MALME-3M melanoma is 83.9%; in the test with MDA-MB-231 breast, 91.3%; in the test with RXF 393 renal it was 99.1%; with SF-268 CNS, 87.2%; in the test on SF-295 CNS, 66.8%; in the test on SF-539 CNS, 97.3%. For the same compound, the growth in the test on UACC-257 melanoma is 76.1%; in the test on M14 melanoma it was 93.1%.
Turning to `Cc1ccc(NC(=O)Nc2nc3ccc([N+](=O)[O-])cc3s2)cc1`, the growth in the test on NCI-H23 lung was -4.55% (active); in the test on NCI-H226 lung, 6.4% (active); in the test with NCI-H322M lung, 4.58% (active); in the test with HOP-62 NSCLC, -4.29% (active); with NCI-H460 lung, 3.09% (active); in the test with HOP-92 NSCLC, -33% (active). Besides, the growth in the test on NCI-H522 lung was -10.6% (active); in the test with A549/ATCC NSCLC, 4.97% (active); in the test on 786-0 renal it was 8.32% (active); with COLO 205 colon, 48.8%; in the test on DU-145 prostate, 17.9%; with K-562 leukemia it was 10.7%. In addition, the growth in the test with MALME-3M melanoma was -19.2% (active); in the test with MDA-MB-231 breast, 2.83% (active); in the test with RXF 393 renal, -12.1% (active); in the test with SF-268 CNS, 10.8%; with SF-295 CNS it was 0.916% (active); in the test on SF-539 CNS, 14%. The values for the growth with UACC-257 melanoma and in the test with M14 melanoma were -12.5% (active) and 7.25% (active), respectively.
Consider `COc1ccc(/C=N\NC(=O)c2cnn(CC(O)c3ccccc3)c2N)cc1OCc1ccc(Cl)cc1` (stereo not given), for which the growth in the test with NCI-H23 lung was 74.7%; with NCI-H226 lung, 90.7%; in the test on NCI-H322M lung, 85%; with HOP-62 NSCLC, 84.1%; in the test on NCI-H460 lung, 44.3%; in the test with HOP-92 NSCLC, 86%. Moreover, the growth was 92.7% with NCI-H522 lung; 62.9% in the test on A549/ATCC NSCLC; 96.2% in the test on 786-0 renal; 72.8% in the test on COLO 205 colon; 55.3% in the test with DU-145 prostate; 60.2% in the test on K-562 leukemia. For the same compound, the growth was 65.2% with MALME-3M melanoma; 67% in the test on MDA-MB-231 breast; 41.8% in the test with RXF 393 renal; 91.6% in the test with SF-268 CNS; 56.9% with SF-295 CNS; 69.4% in the test with SF-539 CNS. Also, the results for the growth in the test with UACC-257 melanoma and in the test on M14 melanoma were 85% and 68.4%, respectively.
